outcome, z-score and cell count data for eleven compounds are collected here from PubChem BioAssay AID1645838 (ICCB-Longwood Screening Facility, Harvard Medical School, 2021).

Molecules are shown by their SMILES. Values joined by “and” are separate entries in the source; they are usually repeats but may differ in a detail not shown here. Equal values may be shown once. Out of some 2,000 compounds screened, about 100 (5%) were called active. The sample holds actives, similar compounds and a random draw of the others, so the mix is not that of the screen. No stated cut-off is given here; in the data, active means z-score above about 2; inactive means the rest. Some compounds were tested as several samples or in several runs, with calls that do not always agree.

This assay is described as follows: supercomplex reporter luminescence per Hoechst cell count – Hoechst nuclei count (AID 1645838).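 On all read-outs here: control cybrid cells.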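 On z-score: higher means more mitochondrial supercomplex formation.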 To be noted: Cells, luminescence/Hoechst cell count ratio; for z-score: stronger effect = higher value; for cell count: measured here: cell number, Hoechst nuclei count.
[1] abbreviates: library stock concentration (final well concentration not given) 80 uM.
Where [2] appears, read: library stock concentration (final well concentration not given) 400 uM.
Where [3] appears, read: library stock concentration (final well concentration not given) 2 mM.
[4] abbreviates: library stock concentration (final well concentration not given) 10 mM.
Where [5] appears, read: library stock concentration (final well concentration not given) 46 uM.
The mark [6] stands for this setting: library stock concentration (final well concentration not given) 278 uM.
Where [7] appears, read: library stock concentration (final well concentration not given) 1.67 mM.

With `CN1CCN(CCOc2cc(OC3CCOCC3)c3c(Nc4c(Cl)ccc5c4OCO5)ncnc3c2)CC1`, the outcome (library stock 10 mM) is “inactive; censored for cell count”. For the same compound, the z-score is 0.0594 (inactive) and -0.195 (inactive) under setting [1]; 0.376 (inactive) and 0.19 (inactive) under setting [2]; 1.62 (inactive) and 2.74 (active) under setting [3]. Besides, the cell count was 4300 and 6110 under setting [1]; 4050 and 5610 under setting [2]; 3190 and 3140 under setting [3].

For `O=C1C(c2ccccc2)N(c2ccc(Br)cc2)C(=O)N1c1ccc(Br)cc1` (stereo not given), the z-score is -0.397 (inactive) and the cell count was determined as 4960.

As for `CC#CCC(C)C(O)C=CC1C(O)C[C@@H]2CC(=CCCCC(=O)O)C[C@@H]12` (stereo not given in full), the z-score runs as follows: under setting [1], -0.0626 (inactive); under setting [2], -0.295 (inactive); under setting [3], 0.193 (inactive); under setting [4], 0.43 (inactive). The cell count runs as follows: under setting [1], 5530; under setting [2], 5750; under setting [3], 5230; under setting [4], 4650.

For `Nc1ncnc2c1c(-c1ccc(Oc3ccccc3)cc1)cn2C1CCCC1`, the z-score under setting [1] was 0.00446 (inactive), the z-score under setting [2] is 0.328 (inactive), the z-score under setting [3] is 0.396 (inactive) and the z-score under setting [4] was 0.246 (inactive). Further, the cell count stood at 4810 under setting [1], 4230 under setting [2], 4080 under setting [3] and 3660 under setting [4].

With `COc1cccc(-c2cn(-c3ccc(CCN4CCC(O)CC4)cc3)c3ncnc(N)c23)c1`, the z-score is -0.0662 (inactive) under setting [5], -0.203 (inactive) under setting [6], 0.503 (inactive) under setting [7] and 6.01 (active) under setting [4]. Besides, the cell count came to 6890 under setting [5], 6710 under setting [6], 6410 under setting [7] and 2860 under setting [4].

In the case of `Cn1cc(-c2ccc3c(c2)CCN3C(=O)Cc2cccc(C(F)(F)F)c2)c2c(N)ncnc21`, the z-score was -0.404 (inactive) under setting [5], -0.312 (inactive) under setting [6], -0.398 (inactive) under setting [7] and 0.717 (inactive) under setting [4]. Moreover, the cell count reads like this: under setting [5], 6450; under setting [6], 6260; under setting [7], 6230; under setting [4], 4040.

On to `CCCCCC(O)CCC1C(O)C[C@H]2Cc3c(cccc3OCC(=O)O)C[C@@H]12` (stereo not given in full), for which the z-score runs as follows: under setting [1], -0.232 (inactive); under setting [2], -0.452 (inactive); under setting [3], -0.204 (inactive); under setting [4], -0.825 (inactive). For the same compound, the cell count by setting is: under setting [1], 6220; under setting [2], 5860; under setting [3], 5910; under setting [4], 6040.

As to `CCCCC/C=C\C/C=C\CCCCCCCC(=O)OCC(COC(=O)CCCCCCCCCCCCCCC)OC(=O)CCCCCCC/C=C\CCCCCCCC` (stereo not given), the z-score was 0.273 (inactive) and the cell count was determined as 5490.

For the compound `CCCC(=O)Nc1nc(-c2ccccc2)cc(-c2ccccc2)n1`, the z-score reads like this: under setting [1], -0.0977 (inactive); under setting [2], 0.0694 (inactive); under setting [3], -0.49 (inactive); under setting [4], -0.335 (inactive). The cell count runs as follows: under setting [1], 5390; under setting [2], 5300; under setting [3], 4980; under setting [4], 5140.

As for `O=C(Nc1nnc(-c2ccco2)o1)c1cc(-c2ccccc2)nc2ccccc12`, the z-score was 0.451 (inactive) under setting [5], 0.815 (inactive) under setting [6], 0.151 (inactive) under setting [7] and 2.24 (active) under setting [4]. The cell count came to 6600 under setting [5], 6010 under setting [6], 6640 under setting [7] and 4920 under setting [4].

In the case of `COC(=O)C(NC(=O)c1cc(-c2ccccc2)nc2ccccc12)c1ccccc1` (stereo not given), the z-score was -0.299 (inactive) under setting [5], -0.209 (inactive) under setting [6], -0.176 (inactive) under setting [7] and -0.0618 (inactive) under setting [4]. In addition, the cell count under setting [5] amounted to 6610, the cell count under setting [6] amounted to 6570, the cell count under setting [7] was 6890 and the cell count under setting [4] is 6540.
